# Screening results from PubChem BioAssay.
# The entries come from a sample that favours hits as a whole.
# T cruzi growth-1 – blocks T. cruzi growth in NIH3T3 culture; AID 624255; inhibition, % at 8.34 µM; T. cruzi beta-gal in NIH3T3, GalScreen luminescence, 90 h; 77,000 tested, 5.9% active;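 active = mean inhibition above about 93%, with at least 55% of replicates each passing it, limit read from the data, passing the limit was not always enough; inconclusive = only one of those two conditions holds; inactive = neither condition holds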
# C diff HTS – C. difficile growth inhibition; Clostridium difficile clinical isolate growth, OD600, 24 h; hits give low values; growth activity, negative = inhibition, % at 16 µg/mL (by protocol); 86,000 tested, 0.25% active; AID 1259249;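 active = mean growth activity at or below -80% and every replicate also at or below -80%; inconclusive = mean at or below -80% but some replicate above -80%; inactive = mean growth activity above -80%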;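 also: 0% = DMSO wells and -100% = levofloxacin 16 µg/mL wells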
# T cruzi growth-2 – inhibitors of T. cruzi proliferation. inhibition, % at 8.35 µM. AID 651739. 5,600 tested, 72% active. shares compounds with T cruzi growth-1. T. cruzi beta-gal in NIH3T3, GalScreen luminescence, 90 h;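 active = mean replicate inhibition above about 95% and at least 55% of replicates individually reaching it, limit read from the data; inconclusive = only one of the two criteria is met; inactive = neither criterion is met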
# T cruzi growth-3 – Trypanosoma cruzi proliferation inhibition | shares compounds with T cruzi growth-1 | T. cruzi beta-gal in NIH3T3, GalScreen luminescence, 90 h | inhibition, % at 2.09 µM | 5,600 tested, 21% active | AID 651740;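 active = mean inhibition above about 95%, with at least 55% of replicates also reaching it, limit read from the data; inconclusive = meets just one of the two conditions; inactive = meets neither condition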;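 also: plate controls were neutral control median for no effect and positive control median for full effect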
# NIH3T3 tox – kills mouse NIH/3T3 fibroblasts | 5,600 tested, 14% active | NIH/3T3 viability, CellTiter-Glo ATP luminescence, 90 h | cytotoxicity (signal decrease), % at 8.35 µM | AID 651742 | shares compounds with T cruzi growth-1;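 active = mean signal decrease across replicates above about 35% based on untreated-well scatter, with enough replicates individually passing, limit read from the data; inconclusive = no rule stated though some were filed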;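 also: 0% = median of neutral control wells and 100% = median of positive control wells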
# NIH3T3 tox 2 – kills mouse NIH/3T3 fibroblasts | shares compounds with T cruzi growth-1 | NIH/3T3 viability, CellTiter-Glo ATP luminescence, 90 h | inhibition, % at 24.9 µM | 5,600 tested, 56% active | AID 651744;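 active = mean loss of cell viability signal at or above a set limit, and enough replicates individually reaching it; inconclusive = meets only the mean limit or only the replicate share; inactive = meets neither condition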;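 also: 0% = median of neutral control wells and 100% = median of positive control wells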
# The depositor's hits bear a star; ? = inconclusive; . = no result shown; ! = a repeat was not active.
SMILES,T cruzi growth-1,C diff HTS,T cruzi growth-2,T cruzi growth-3,NIH3T3 tox,NIH3T3 tox 2
C/C=C/c1ccc2c(c1)O[C@H](CN(C)S(=O)(=O)c1ccc(C)cc1)[C@H](C)CN([C@H](C)CO)S2(=O)=O,117*,4,107*,52,6,78*
COc1cccc(-c2ccc3c(c2)[C@H]2[C@H](CCN2C(=O)C2CC2)[C@H](CO)N3)c1,.,-18,.,.,.,.
COCC#Cc1ccc([C@H]2[C@@H](CO)N3CCCCN(Cc4cccnc4)C[C@H]23)cc1,100*,-1,96*,59,5,14
C/C=C/c1ccc([C@H]2[C@@H](CO)N(C(=O)C3CC3)[C@H]2CN(C)C(=O)C2CC2)cc1,-53,-4,.,.,.,.
N#C[C@@H]1[C@@H](c2ccc(C3=CCCCC3)cc2)[C@H](CO)N1C(=O)NC1CCCC1,.,4,.,.,.,.
CCCN(C)C[C@@H]1Oc2ncc(-c3ccccc3OC)cc2C(=O)N([C@@H](C)CO)C[C@H]1C,.,2,.,.,.,.
CCCNC(=O)N1C[C@H](C)[C@@H](OC)CN(C)C(=O)c2cc(NC(=O)CC)ccc2OC[C@@H]1C,?,.,-17,-2,3,-5
Cc1ccc(S(=O)(=O)N(C)C[C@@H]2OCCCC[C@@H](C)Oc3ccc(NS(=O)(=O)c4ccc(F)cc4)cc3C(=O)N([C@H](C)CO)C[C@@H]2C)cc1,30,-1,.,.,.,.
Cc1cccc(-c2ccc([C@@H]3[C@@H](CO)N4C(=O)CN(C(=O)c5ccc6c(c5)OCO6)C[C@H]34)cc2)c1,.,-11,.,.,.,.
O=C(c1cccc(F)c1)N1CC[C@@H]2[C@H]1c1cc(-c3ccccc3F)ccc1N[C@@H]2CO,90,-5,.,.,.,.
O=C(C[C@H]1CC[C@@H]2[C@H](COC[C@@H](O)CN2CCC(F)(F)F)O1)N1CCC(Cc2ccccc2)CC1,?,-8,37,-24,-13,2
CCC(=O)N1CCCCN2[C@@H](CO)[C@H](c3ccc(/C=C/c4ccccc4)cc3)[C@@H]2C1,116*,11,106*,37,43*,105*
CO[C@@H](CN(C)S(=O)(=O)c1cccc(Cl)c1)[C@@H](C)CN([C@H](C)CO)S(=O)(=O)c1ccc(Cl)cc1,76,.,.,.,.,.
Cc1cccc(S(=O)(=O)N2CCCCN3[C@H](CO)[C@H](c4ccc(C#CC(C)C)cc4)[C@H]3C2)c1,69,-2,.,.,.,.
C[C@@H]1CCCCO[C@H](CN(C)C(=O)Nc2ccc(C(F)(F)F)cc2)[C@@H](C)CN([C@@H](C)CO)C(=O)c2cc(NS(=O)(=O)c3ccccc3)ccc2O1,86,1,.,.,.,.
Cc1ccc(S(=O)(=O)Nc2ccc3c(c2)C(=O)N([C@@H](C)CO)C[C@@H](C)[C@H](CN(C)C(=O)NC(C)C)OCCCC[C@@H](C)O3)cc1,25,9,.,.,.,.
CC(C)CC#Cc1ccc([C@@H]2[C@@H](CO)N3C(=O)CN(C(=O)NC4CCCC4)C[C@H]23)cc1,.,-5,.,.,.,.
C[C@@H]1CCCCO[C@H](CN(C)C(=O)Nc2cccc3ccccc23)[C@@H](C)CN([C@H](C)CO)C(=O)c2cc(NC(=O)Nc3ccc(F)cc3)ccc2O1,69,-3,.,.,.,.
C[C@@H]1CN([C@H](C)CO)C(=O)c2cc(N(C)C)ccc2O[C@@H](C)CCCCO[C@H]1CN(C)C(=O)Nc1cccc2ccccc12,-50,-3,.,.,.,.
C[C@H]1CN([C@@H](C)CO)C(=O)c2ccccc2-c2ccccc2CO[C@H]1CN(C)C(=O)Nc1ccnc(N2CCOCC2)c1,105*,-5,101*,77,6,33*
O=C(CC(F)(F)F)N1C[C@H]2[C@@H](c3ccccc31)[C@H](CO)N2Cc1cccnc1,28,5,.,.,.,.
O=C(NCC[C@H]1CC[C@H](NC(=O)C2CC2)[C@H](CO)O1)Nc1ccc(C(F)(F)F)cc1,-29,-7,.,.,.,.
C[C@@H]1CN([C@@H](C)CO)C(=O)c2cc(NS(=O)(=O)c3cn(C)cn3)ccc2O[C@@H]1CN(C)Cc1ccc(-c2ccccc2)cc1,54,-10,.,.,.,.
COc1ccc2c3c([nH]c2c1)[C@@H](CO)N(Cc1ccccc1F)CC31CCN(C(=O)C2CC2)CC1,.,2,.,.,.,.
CCC(=O)N(C)C[C@H]1Oc2cc(C#CC3CCCCC3)ccc2S(=O)(=O)N([C@@H](C)CO)C[C@@H]1C,104,-9,.,.,.,.
SMILES,T cruzi growth-1,C diff HTS,T cruzi growth-2,T cruzi growth-3,NIH3T3 tox,NIH3T3 tox 2
C[C@H]1CCCCO[C@@H](CN(C)C(=O)NC2CCCCC2)[C@@H](C)CN([C@@H](C)CO)C(=O)c2cc(NC(=O)Nc3ccc(C(F)(F)F)cc3)ccc2O1,93,3,.,.,.,.
O=C(Nc1ccccc1F)N1CCCCN2[C@@H](CO)[C@@H](c3ccc(C#Cc4cccnc4)cc3)[C@@H]2C1,107*,10,97*,94,16,60*
Cc1ccccc1-c1ccc2c(c1)O[C@@H](CN(C)C(=O)Nc1ccc(C(F)(F)F)cc1)[C@H](C)CN([C@H](C)CO)S2(=O)=O,101*,36,92,98*,51*,104*
CCCC#Cc1ccc([C@@H]2[C@@H](CO)N3C(=O)CN(C(=O)c4ccncc4)C[C@H]23)cc1,.,-9,.,.,.,.
CCCNC(=O)C[C@H]1CC[C@@H]2[C@H](COC[C@@H](O)CN2C(=O)Nc2ccc(Cl)c(Cl)c2)O1,-93,37,.,.,.,.
Cc1cccc(S(=O)(=O)N2CCCCN3[C@H](CO)[C@@H](c4ccc(C#C[C@H](C)O)cc4)[C@H]3C2)c1,?,7,80,25,9,33*
CCC(=O)N1CCCCN2[C@H](CO)[C@H](c3ccc(/C=C/c4ccccc4)cc3)[C@H]2C1,117*,-6,102*,66,27,105*
CCNC(=O)[C@@H]1[C@@H](CO)[C@@H]2Cn3c(ccc(-c4ccccc4)c3=O)[C@@H]2N1C(=O)Cc1cccnc1,19,0,.,.,.,.
CCCN(C)C[C@@H]1OCCCC[C@@H](C)Oc2ccc(NS(=O)(=O)c3ccc(Cl)cc3)cc2C(=O)N([C@@H](C)CO)C[C@@H]1C,87,12,.,.,.,.
COCC#Cc1cnc2c(c1)C(=O)N([C@H](C)CO)C[C@@H](C)[C@H](CN(C)C(=O)CCN1CCCCC1)O2,49,3,.,.,.,.
COCC#Cc1ccc2c(c1)O[C@H](CN(C)Cc1ccncc1)[C@H](C)CN([C@H](C)CO)S2(=O)=O,29,-2,.,.,.,.
COc1ccc(C#Cc2cnc3c(c2)C(=O)N([C@H](C)CO)C[C@H](C)[C@H](CN(C)Cc2cccc(C(F)(F)F)c2)O3)cc1OC,127*,27,107*,95,26,-19
C[C@@H]1CCCCO[C@@H](CN(C)S(=O)(=O)c2ccccc2)[C@@H](C)CN([C@@H](C)CO)C(=O)c2cc(NS(=O)(=O)c3ccccc3)ccc2O1,-16,.,.,.,.,.
CCC(=O)N1CC[C@H]2[C@@H]1c1cc(-c3ccc(OC)cc3)ccc1N(C)[C@H]2CO,105*,14,108*,91,-15,-17
C[C@@H]1CCCCO[C@H](CN(C)C(=O)Nc2ccc(F)cc2)[C@@H](C)CN([C@@H](C)CO)C(=O)c2cc(NC(=O)Nc3ccc(C(F)(F)F)cc3)ccc2O1,89,6,.,.,.,.
